Here are results for 16 compounds from PubChem BioAssay (EPA / NIEHS).

Each structure is given as a SMILES string. Records with an inconclusive call do not appear. Active and inactive are the calls of the source. The calls were made as follows: active = hit-call score of the fitted dose curve at least 0.9, where 1 is the maximum; inconclusive = response in the unintended direction; inactive = score below 0.9.

Experiment [1] has as its target rabbit Imidazoline 2 Central (I2C), CKB (gene 100009085) (UniProt P00567). Briefly: NVS_ENZ_rabI2C: NovaScreen (NVS) Enzymatic Assay for rabbit Imidazoline 2 Central (I2C) (AID 2283228). The method in brief:
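Rabbit brain membranes, cell-free; readout by filter-based scintillation counting 1.5 hours after dosing, loss of signal vs DMSO. Initial duplicate test at 25 uM, then concentration-response with 50 uM top concentration.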

Experiment [2] concerns the target rat Acetylcholinesterase (AChE), Ache (gene 83817) (UniProt P37136). Briefly: NVS_ENZ_rAChE: NovaScreen (NVS) Enzymatic Assay for rat Acetylcholinesterase (AChE) (AID 2283233). The method in brief:
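Rat brain membrane acetylcholinesterase activity measured colorimetrically 0.33 h after compound addition, loss of signal relative to DMSO. Primary screen in duplicate at 25 uM; actives re-run as concentration-response with 50 uM top concentration.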

For experiment [3], the system named is rat Monoamine Oxidase, MAO-A, Peripheral (MAOAP), gene 29253. Briefly: NVS_ENZ_rMAOAP: NovaScreen (NVS) Enzymatic Assay for rat Monoamine Oxidase, MAO-A, Peripheral (MAOAP) (AID 2283237). The method in brief:
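Rat liver mitochondrial membranes served as the MAO-A source, with enzyme activity measured by radiometric scintillation counting 1.17 hours after dosing. Loss of signal was fitted against DMSO; primary screen used 25 uM in duplicate, follow-up used concentration series.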

Experiment [4] has as its target rat Monoamine Oxidase, MAO-B, Central (MAOBC), Maob (gene 25750) (UniProt P19643). The experiment can be described thus: NVS_ENZ_rMAOBC: NovaScreen (NVS) Enzymatic Assay for rat Monoamine Oxidase, MAO-B, Central (MAOBC) (AID 2283238). The method in brief:
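Compounds were first tested in duplicate at 25 uM against MAO-B from rat brain tissue; those passing the inhibition threshold were retested in concentration series up to 50 uM. Radiodetection by scintillation counting at 1.17 h, analysed against DMSO baseline.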

Experiment [5] has as its target sheep Cyclooxygenase-1 (Cox1), PTGS1 (gene 443551) (UniProt P05979). The experiment can be described thus: NVS_ENZ_oCOX1: NovaScreen (NVS) Enzymatic Assay for sheep Cyclooxygenase-1 (Cox1) (AID 2283239).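 Also: actives reduce cyclooxygenase activity so potencies are for inhibitors.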 The method in brief:
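Absorbance read-out of cyclooxygenase activity in a cell-free preparation from sheep seminal vesicles, taken 0.66 hour after dosing. Initial testing was in duplicate at 25 uM, and confirmatory testing was run in concentration series.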

The target of experiment [6] is bovine Dopamine Receptor (DR), Non-selective Binding, DRD1 (gene 281125) (UniProt Q95136). Briefly: NVS_GPCR_bDR_NonSelective: NovaScreen (NVS) G Protein-Coupled Receptor Assay for bovine Dopamine Receptor (DR), Non-selective Binding (AID 2283241). The method in brief: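 Bovine striatal membranes; radioligand displacement read by filtration and scintillation counting 1 h after dosing, loss of signal vs DMSO. Screened in duplicate at 25 uM, then concentration-response for hits.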
bovine Dopamine Receptor (DR), Non-selective Binding, DRD1 (gene 281125), sequence (Q95136 whole entry, looked up): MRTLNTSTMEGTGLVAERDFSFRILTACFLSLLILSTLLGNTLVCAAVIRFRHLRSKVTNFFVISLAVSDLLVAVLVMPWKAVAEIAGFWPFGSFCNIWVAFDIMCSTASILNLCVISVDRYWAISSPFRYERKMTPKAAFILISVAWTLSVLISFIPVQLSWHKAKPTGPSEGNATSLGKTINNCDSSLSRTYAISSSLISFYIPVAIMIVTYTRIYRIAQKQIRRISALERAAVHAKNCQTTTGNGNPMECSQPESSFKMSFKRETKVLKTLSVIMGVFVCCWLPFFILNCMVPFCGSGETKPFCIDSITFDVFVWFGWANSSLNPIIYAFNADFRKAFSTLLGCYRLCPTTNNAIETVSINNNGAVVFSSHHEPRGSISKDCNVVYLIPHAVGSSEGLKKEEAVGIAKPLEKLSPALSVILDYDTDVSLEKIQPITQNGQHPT

In experiment [7] the target is human Vascular Endothelial Growth Factor Receptor 2 (VEGFR2), KDR (gene 3791) (UniProt P35968). The experiment can be described thus: NVS_ENZ_hVEGFR2: NovaScreen (NVS) Enzymatic Assay for human Vascular Endothelial Growth Factor Receptor 2 (VEGFR2) (AID 2283230). The method in brief: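 Cell-free recombinant VEGFR2 kinase, fluorescent substrate with electrophoretic mobility-shift separation; read 1 h after dosing. Screened at 25 uM in duplicate, hits to concentration-response up to 50 uM; loss-of-signal versus DMSO.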
human Vascular Endothelial Growth Factor Receptor 2 (VEGFR2), KDR (gene 3791), sequence (P35968 whole entry, looked up): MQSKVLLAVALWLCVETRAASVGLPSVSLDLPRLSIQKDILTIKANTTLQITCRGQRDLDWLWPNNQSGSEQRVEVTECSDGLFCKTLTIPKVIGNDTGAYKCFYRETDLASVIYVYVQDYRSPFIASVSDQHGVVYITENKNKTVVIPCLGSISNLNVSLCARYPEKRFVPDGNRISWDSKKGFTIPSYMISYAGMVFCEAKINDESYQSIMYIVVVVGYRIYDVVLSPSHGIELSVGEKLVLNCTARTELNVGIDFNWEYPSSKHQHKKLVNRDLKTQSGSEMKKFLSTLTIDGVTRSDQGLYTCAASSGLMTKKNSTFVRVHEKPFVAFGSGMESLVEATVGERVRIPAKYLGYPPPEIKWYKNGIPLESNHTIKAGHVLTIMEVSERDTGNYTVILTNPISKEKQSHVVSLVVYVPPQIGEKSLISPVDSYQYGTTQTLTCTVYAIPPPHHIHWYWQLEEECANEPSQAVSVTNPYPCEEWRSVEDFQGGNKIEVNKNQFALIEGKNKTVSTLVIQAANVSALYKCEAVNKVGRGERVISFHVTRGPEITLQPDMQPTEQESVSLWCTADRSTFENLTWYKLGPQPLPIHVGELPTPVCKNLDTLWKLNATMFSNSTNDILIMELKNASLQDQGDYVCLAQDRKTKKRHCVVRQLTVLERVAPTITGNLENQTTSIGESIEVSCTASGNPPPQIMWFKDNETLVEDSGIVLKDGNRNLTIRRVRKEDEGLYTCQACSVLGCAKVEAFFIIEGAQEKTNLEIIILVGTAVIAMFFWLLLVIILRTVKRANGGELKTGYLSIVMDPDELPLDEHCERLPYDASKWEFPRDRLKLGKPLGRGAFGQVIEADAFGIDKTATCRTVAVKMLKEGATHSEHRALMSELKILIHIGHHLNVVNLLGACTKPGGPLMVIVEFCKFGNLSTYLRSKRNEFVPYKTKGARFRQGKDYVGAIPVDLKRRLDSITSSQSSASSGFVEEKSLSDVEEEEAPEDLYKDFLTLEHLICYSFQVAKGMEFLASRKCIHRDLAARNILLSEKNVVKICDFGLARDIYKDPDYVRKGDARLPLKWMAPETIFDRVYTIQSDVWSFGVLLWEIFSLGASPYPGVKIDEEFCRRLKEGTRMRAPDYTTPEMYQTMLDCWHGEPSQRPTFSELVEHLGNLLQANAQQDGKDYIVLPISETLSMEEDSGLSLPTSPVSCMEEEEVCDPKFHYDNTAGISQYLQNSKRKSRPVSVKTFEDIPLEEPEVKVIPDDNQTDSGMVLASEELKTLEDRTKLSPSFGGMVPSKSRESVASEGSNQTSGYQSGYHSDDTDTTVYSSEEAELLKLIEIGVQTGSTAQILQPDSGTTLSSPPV

Experiment [8] has as its system bovine Angiotensin II Receptor Type 2 (AT2), gene 407157. Briefly: NVS_GPCR_bAT2: NovaScreen (NVS) G Protein-Coupled Receptor Assay for bovine Angiotensin II Receptor Type 2 (AT2) (AID 2283240). In outline:
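Radioligand displacement on bovine cerebellar membranes, 1 hour incubation, filter-based scintillation counting; loss of signal vs DMSO. Duplicate single-point screen at 25 uM, then concentration-response to 50 uM maximum.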

Experiment [9] addresses human Protein Tyrosine Phosphatase Receptor Type M (PTPRM), PTPRM (gene 5797) (UniProt P28827). The experiment can be described thus: NVS_ENZ_hPTPRM: NovaScreen (NVS) Enzymatic Assay for human Protein Tyrosine Phosphatase Receptor Type M (PTPRM) (AID 2283215). The method in brief: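 Cell-free recombinant PTPRM with fluorogenic substrate; product separated from substrate by electrophoretic mobility shift and read by fluorescence, 1.33 h after dosing. Primary screen single concentration (25 uM) in duplicate; actives retested in concentration series; loss of signal versus DMSO.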

Experiment [10] deals with human Sirtuin 2 (SIRT2), SIRT2 (gene 22933) (UniProt Q8IXJ6). The experiment can be described thus: NVS_ENZ_hSIRT2: NovaScreen (NVS) Enzymatic Assay for human Sirtuin 2 (SIRT2) (AID 2283217). The method in brief:
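Cell-free recombinant human SIRT2, fluorescent substrate with product separated by electrophoretic mobility shift, 1 hr. Screened in duplicate at 25 uM; hits rerun singly in concentration-response up to 50 uM, relative to DMSO.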

Experiment [11] deals with human Sirtuin 1 (SIRT1), SIRT1 (gene 23411) (UniProt Q96EB6). Briefly: NVS_ENZ_hSIRT1: NovaScreen (NVS) Enzymatic Assay for human Sirtuin 1 (SIRT1) (AID 2283219). The method in brief: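 Cell-free recombinant SIRT1 with a fluorescent substrate; substrate and product separated by electrophoretic mobility shift and read by fluorescence intensity, 1 h after dosing. Primary screen at 25 uM in duplicate; hits re-run in concentration-response up to 50 uM, relative to DMSO.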
human Sirtuin 1 (SIRT1), SIRT1 (gene 23411), sequence (Q96EB6 whole entry, looked up): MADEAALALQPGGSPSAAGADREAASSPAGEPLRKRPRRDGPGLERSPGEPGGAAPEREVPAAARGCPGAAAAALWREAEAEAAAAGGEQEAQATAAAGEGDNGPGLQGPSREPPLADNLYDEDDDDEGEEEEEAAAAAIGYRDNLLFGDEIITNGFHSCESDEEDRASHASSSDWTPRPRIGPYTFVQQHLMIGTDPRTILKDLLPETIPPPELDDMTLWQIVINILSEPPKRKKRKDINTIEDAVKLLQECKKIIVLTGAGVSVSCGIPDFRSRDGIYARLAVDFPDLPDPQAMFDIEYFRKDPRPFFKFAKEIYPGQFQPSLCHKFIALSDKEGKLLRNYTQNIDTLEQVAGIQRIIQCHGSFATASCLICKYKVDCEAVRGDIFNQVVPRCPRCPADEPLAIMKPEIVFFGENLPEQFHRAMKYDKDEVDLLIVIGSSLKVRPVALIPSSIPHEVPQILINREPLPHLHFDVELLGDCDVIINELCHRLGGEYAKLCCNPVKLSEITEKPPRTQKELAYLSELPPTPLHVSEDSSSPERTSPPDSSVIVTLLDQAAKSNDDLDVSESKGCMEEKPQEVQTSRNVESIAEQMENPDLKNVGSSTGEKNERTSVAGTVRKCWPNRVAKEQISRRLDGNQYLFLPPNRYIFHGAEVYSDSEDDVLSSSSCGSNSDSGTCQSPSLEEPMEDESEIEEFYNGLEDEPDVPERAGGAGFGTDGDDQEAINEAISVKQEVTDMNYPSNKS

Experiment [12] concerns the target human Tyrosine Protein Kinase Receptor Tie-2 (Tie2), TEK (gene 7010) (UniProt Q02763). The experiment can be described thus: NVS_ENZ_hTie2: NovaScreen (NVS) Enzymatic Assay for human Tyrosine Protein Kinase Receptor Tie-2 (Tie2) (AID 2283225). In outline:
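Recombinant human Tie2 kinase activity was read cell-free by fluorescence with electrophoretic mobility shift, 1 hour after dosing. The screen used 25 uM in duplicate, then concentration-response up to 50 uM. Signal loss was scored against DMSO.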

Experiment [13] concerns the target human Vascular Endothelial Growth Factor Receptor 1 (VEGFR1), FLT1 (gene 2321) (UniProt P17948). Briefly: NVS_ENZ_hVEGFR1: NovaScreen (NVS) Enzymatic Assay for human Vascular Endothelial Growth Factor Receptor 1 (VEGFR1) (AID 2283226). In outline:
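Cell-free assay of recombinant human VEGFR1 kinase with substrate, measured 1 h after dosing; fluorescence with electrophoretic mobility-shift separation of substrate and product, referenced to DMSO; primary screen at 25 uM in duplicate, actives then run in concentration series.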

Experiment [14] concerns the target rat Adenylate Cyclase, Forskolin Stimulated, Adcy5 (gene 64532) (UniProt Q04400). Briefly: NVS_ENZ_rACFSKBinding: NovaScreen (NVS) Enzymatic Assay for rat Adenylate Cyclase, Forskolin Stimulated (AID 2283232). In outline: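 Rat forebrain membrane preparation, cell-free, read 1 h after dosing by filter-based scintillation counting. Primary screen in duplicate at 25 uM; actives (e.g. ≥30% inhibition) rerun in concentration-response up to 50 uM; fit versus DMSO.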

Experiment [15] concerns the target rat Catechol-O-Methyl Transferase (COMT), Comt (gene 24267) (UniProt P22734). Briefly: NVS_ENZ_rCOMT: NovaScreen (NVS) Enzymatic Assay for rat Catechol-O-Methyl Transferase (COMT) (AID 2283235). The method in brief: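 Cell-free enzyme activity with protein extracted from rat dorsal striatum, measured by HPLC with absorbance detection. Compounds screened at 25 uM in duplicate; actives then run in concentration-response up to 50 uM, loss of signal versus DMSO.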

The target in experiment [16] is human Vascular Endothelial Growth Factor Receptor 3 (VEGFR3), FLT4 (gene 2324) (UniProt P35916). The experiment can be described thus: NVS_ENZ_hVEGFR3: NovaScreen (NVS) Enzymatic Assay for human Vascular Endothelial Growth Factor Receptor 3 (VEGFR3) (AID 2283229). In outline: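 Cell-free recombinant VEGFR3 kinase reaction with fluorescent substrate, read 1 h after dosing by electrophoretic mobility shift separation of substrate and product. Single-concentration duplicate screen at 25 uM, then concentration-response up to 50 uM; loss of activity versus DMSO.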

The target in experiment [17] is sheep Cyclooxygenase-2 (Cox2), PTGS2 (gene 443460) (UniProt P79208). Briefly: NVS_ENZ_oCOX2: NovaScreen (NVS) Enzymatic Assay for sheep Cyclooxygenase-2 (Cox2) (AID 2283231). The method in brief:
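Enzyme extracted from ovine placenta tested cell-free; activity read colorimetrically by absorbance 0.66 hour after dosing. Primary screen in duplicate at 25 uM; hits rerun as concentration series to 50 uM, loss of signal versus DMSO baseline.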

For experiment [18], the target named is human Protein Tyrosine Phosphatase Receptor Type C (PTPRC), PTPRC (gene 5788) (UniProt P08575). Briefly: NVS_ENZ_hPTPRC: NovaScreen (NVS) Enzymatic Assay for human Protein Tyrosine Phosphatase Receptor Type C (PTPRC) (AID 2283212). In outline: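 Yeast-extracted human PTPRC used in a cell-free colorimetric enzyme activity read-out, 1 h after dosing. Primary screen in duplicate at 25 uM; actives rerun in concentration-response up to 50 uM, DMSO as baseline.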

rat Monoamine Oxidase, MAO-B, Central (MAOBC), Maob (gene 25750), sequence (P19643 whole entry, looked up): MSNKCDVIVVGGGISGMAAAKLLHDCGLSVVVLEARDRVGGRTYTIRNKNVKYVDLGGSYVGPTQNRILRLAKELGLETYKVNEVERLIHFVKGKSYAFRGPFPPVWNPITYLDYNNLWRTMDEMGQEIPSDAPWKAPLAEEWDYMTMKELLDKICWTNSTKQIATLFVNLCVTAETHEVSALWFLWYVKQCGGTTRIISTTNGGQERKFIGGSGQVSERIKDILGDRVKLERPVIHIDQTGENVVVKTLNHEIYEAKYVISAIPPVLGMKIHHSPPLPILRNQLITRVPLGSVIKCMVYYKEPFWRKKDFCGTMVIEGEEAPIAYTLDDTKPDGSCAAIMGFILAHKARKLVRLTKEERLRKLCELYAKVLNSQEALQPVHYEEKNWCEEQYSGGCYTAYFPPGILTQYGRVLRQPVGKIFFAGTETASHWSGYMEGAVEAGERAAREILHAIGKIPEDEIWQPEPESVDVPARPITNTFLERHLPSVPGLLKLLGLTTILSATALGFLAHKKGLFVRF
sheep Cyclooxygenase-1 (Cox1), PTGS1 (gene 443551), sequence (P05979 whole entry, looked up): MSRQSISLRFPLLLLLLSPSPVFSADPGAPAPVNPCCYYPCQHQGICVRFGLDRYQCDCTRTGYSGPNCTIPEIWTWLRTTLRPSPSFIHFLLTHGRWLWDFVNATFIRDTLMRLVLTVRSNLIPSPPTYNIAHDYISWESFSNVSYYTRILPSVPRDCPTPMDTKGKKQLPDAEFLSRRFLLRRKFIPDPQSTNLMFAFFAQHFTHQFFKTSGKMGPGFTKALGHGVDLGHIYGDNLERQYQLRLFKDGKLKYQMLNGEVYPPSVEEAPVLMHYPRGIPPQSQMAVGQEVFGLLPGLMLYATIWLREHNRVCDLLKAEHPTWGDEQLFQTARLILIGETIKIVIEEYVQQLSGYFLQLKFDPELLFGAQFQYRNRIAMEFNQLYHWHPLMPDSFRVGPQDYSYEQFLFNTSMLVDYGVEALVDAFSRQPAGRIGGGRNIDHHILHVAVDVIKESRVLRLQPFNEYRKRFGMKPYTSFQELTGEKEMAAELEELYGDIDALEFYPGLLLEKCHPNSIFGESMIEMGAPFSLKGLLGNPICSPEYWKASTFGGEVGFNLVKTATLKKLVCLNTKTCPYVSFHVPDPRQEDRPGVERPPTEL
sheep Cyclooxygenase-2 (Cox2), PTGS2 (gene 443460), sequence (P79208 whole entry, looked up): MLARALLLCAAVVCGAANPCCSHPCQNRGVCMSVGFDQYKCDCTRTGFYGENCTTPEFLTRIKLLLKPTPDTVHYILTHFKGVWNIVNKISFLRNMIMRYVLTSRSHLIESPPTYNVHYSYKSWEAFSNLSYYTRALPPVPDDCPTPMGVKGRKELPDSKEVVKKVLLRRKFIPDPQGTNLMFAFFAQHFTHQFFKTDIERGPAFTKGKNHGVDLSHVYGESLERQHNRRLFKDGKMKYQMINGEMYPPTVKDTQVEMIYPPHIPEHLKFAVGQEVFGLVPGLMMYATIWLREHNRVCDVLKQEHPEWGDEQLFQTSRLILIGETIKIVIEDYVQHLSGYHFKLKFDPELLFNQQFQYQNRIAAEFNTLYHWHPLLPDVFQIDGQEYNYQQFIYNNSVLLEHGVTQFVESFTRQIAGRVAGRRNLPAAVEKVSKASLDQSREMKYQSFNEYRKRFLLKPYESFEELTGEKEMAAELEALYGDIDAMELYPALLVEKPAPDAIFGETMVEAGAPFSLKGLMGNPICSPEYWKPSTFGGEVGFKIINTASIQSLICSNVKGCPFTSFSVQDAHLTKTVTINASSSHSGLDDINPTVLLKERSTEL
rat Acetylcholinesterase (AChE), Ache (gene 83817), sequence (P37136 whole entry, looked up): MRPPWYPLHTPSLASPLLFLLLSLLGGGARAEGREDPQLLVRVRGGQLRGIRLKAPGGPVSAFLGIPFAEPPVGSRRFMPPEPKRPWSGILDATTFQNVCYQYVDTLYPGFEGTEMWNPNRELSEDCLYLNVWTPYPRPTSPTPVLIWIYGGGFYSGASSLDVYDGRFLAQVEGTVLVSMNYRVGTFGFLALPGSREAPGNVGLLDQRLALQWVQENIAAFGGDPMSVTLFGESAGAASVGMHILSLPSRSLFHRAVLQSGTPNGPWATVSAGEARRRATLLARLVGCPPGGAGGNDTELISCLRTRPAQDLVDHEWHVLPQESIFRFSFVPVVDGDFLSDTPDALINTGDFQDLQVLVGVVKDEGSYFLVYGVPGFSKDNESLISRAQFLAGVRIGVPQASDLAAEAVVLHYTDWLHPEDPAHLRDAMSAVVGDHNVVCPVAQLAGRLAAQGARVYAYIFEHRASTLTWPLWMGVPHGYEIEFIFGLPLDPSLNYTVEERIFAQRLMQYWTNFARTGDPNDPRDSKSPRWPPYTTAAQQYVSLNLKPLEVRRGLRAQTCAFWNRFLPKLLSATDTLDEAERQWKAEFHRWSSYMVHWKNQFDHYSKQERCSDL

As to `CCN1CCC2(CC1)COc1cc3c(cc12)N(C(=O)c1ccc(-c2ccc(-c4nnc(C)o4)cc2C)cc1)CC3`, the call in [1] and in experiment [4] was inactive. For the same compound, the concentration at half-maximal activity (AC50) was 3.06 µM (active) in [2], 23.4 µM (active) in experiment [3], 4.68 µM (active) in experiment [5] and 9.79 µM (active) in [6].
`O=C(Nc1ccc2[nH]ccc2c1)c1cc2cc(F)ccc2n1Cc1cccc(F)c1`: the compound was called inactive in experiment [7] and in [8].
Consider `CC(=O)[O][Hg][c]1ccccc1`, for which the compound was classed as inactive in experiment [9], in experiment [12], in [13] and in [7]. Also, the concentration at half-maximal activity (AC50) in [10] was 2.46 µM (active); in experiment [11], 6.16 µM (active); in experiment [14], 26.8 µM (active); in experiment [3], 1.13 µM (active); in [4] it was 25 µM (active); in experiment [8], 37.4 µM (active).
Turning to `Nc1cccc2ccccc12`, in [5], the AC50 is 13.6 µM (active).
Take `Oc1cccc2cccnc12`: in [15], the concentration at half-maximal activity (AC50) is 1.53 µM (active). Further, the compound was classed as inactive in experiment [4].
On to `CCC(=O)C(CC(C)N(C)C)(c1ccccc1)c1ccccc1` (centres undefined), for which the AC50 is 3.37 µM (active) in [1], 2.99 µM (active) in experiment [4] and 6.89 µM (active) in experiment [6].
In the case of `CCC(C)(C)c1ccc(O)c(C(C)(C)CC)c1`, the call in experiment [11] and in experiment [7] was inactive.
In the case of `Clc1ccc(C2(Cn3cncn3)CC(Br)CO2)c(Cl)c1` (centres undefined), the compound was classed as inactive in experiment [16] and in [5].
In the case of `CC(C)(OO)c1ccccc1`, the figures for the concentration at half-maximal activity (AC50) in experiment [17] and in [5] were 6.28 µM (active) and 2.76 µM (active), respectively.
Turning to `CC(C)(C)c1cc(O)ccc1O`, the concentration at half-maximal activity (AC50) in experiment [17] is 6.85 µM (active); in [5], 11 µM (active).
With `COc1cc2c(cc1OC)[C@@]13CCN4CC5=CCO[C@H]6CC(=O)N2[C@H]1[C@H]6[C@H]5C[C@H]43`, the half-maximal activity concentration (AC50) in experiment [2] was 18.1 µM (active).
For the compound `CCOP(=S)(OCC)Oc1ccc(S(C)=O)cc1` (centres undefined), the outcome in [13] was inactive.
For `Nc1ccc(-c2ccc(N)c(Cl)c2)cc1Cl`, the concentration at half-maximal activity (AC50) in [5] was 1.64 µM (active).
Consider `ClC(Cl)=C(Cl)C(Cl)=C(Cl)Cl`, for which, in experiment [5], the call was inactive.
Take `COC(=O)Cc1ccccc1`: the result in experiment [5] was inactive.
In the case of `O=C(O)C(F)(F)C(F)(F)C(F)(F)C(F)(F)C(F)(F)C(F)(F)C(F)(F)C(F)(F)C(F)(F)C(F)(F)F`, in experiment [18], the half-maximal activity concentration (AC50) was 11.9 µM (active). For the same compound, the compound was called inactive in experiment [5].
